Values quoted from earlier work as cited in PubChem BioAssay AID977608.
The campaign covered roughly 4,300 compounds. About 4,300 (100%) were called active. The limit is not given here; nearly all actives have IC50 up to about 1400 µM. The set was probably picked from earlier hits. Some of the results follow. *1 amine or outer side, *2 acyl side, *3 side chain or, on linkers, in order; H or OH if unused. Where a SMILES comes first, the peptide text is derived from it. Square brackets hold non-standard residues; d marks the D form. Residues, ends and D or L forms follow the SMILES beside them. Side-chain parts run from the residue outwards. Peptide text beside a SMILES is read from it. [ ]: non-standard residue; d: D form. The star is where a group is joined. N(2S-NH-3-Ph-propyl)Phe = O=C([C@H](Cc1ccccc1)N(C[C@H](Cc1ccccc1)N[*:3])[*:1])[*:2]; Orn(CH(NH2)2) = NC(N)NCCC[C@H](N)C(=O)O; X1 = CC(N)NCCC[C@H](N)C(=O)*; Nle = CCCC[C@H](N)C(=O)O

Experiment: literature IC50 values for PDB complexes, PDB-derived complexes (AID 977608)
Conditions: PDB protein-ligand complexes
[1] = protein: metallodependent class II fructose-1,6-bisphosphate aldolase (FBA-tb), PDB entry 4a22 unless noted

Nc1c2c(nc3cc(Cl)ccc13)C[C@H]1C=C(CCCCn3cc(CO)nn3)C[C@@H]2C1
IC50 [1]: 0.43 nM [protein: ACETYLCHOLINESTERASE, PDB entry 4a16] (active)

Nc1c2c(nc3cc(Cl)ccc13)C[C@H]1C=C(CCO)C[C@@H]2C1
IC50 [1]: 1.1 nM [protein: ACETYLCHOLINESTERASE, PDB entry 4bdt] (active)

O=C(O)Cc1cc(=O)oc2c(O)c(O)ccc12
IC50 [1]: 4800 nM [protein: Reverse transcriptase/ribonuclease H RT RNase H, PDB entry 4qag] (active)

CC[C@H](C)[C@H]1NC(=O)[C@@H](NC(=O)[C@H](C)[C@H](O)C(C)C)[C@@H](C)OC(=O)[C@@H]2COC(=O)CNC(=O)/C=C/[C@]3(CO3)[C@@H](C)Oc3ccc(cc3)[C@H](NC1=O)C(=O)N(C)[C@@H](Cc1ccccc1)C(=O)N[C@H]([C@@H](C)O)C(=O)N2
IC50 [1]: 200 nM [protein: Escherichia coli RNA polymerase, PDB entry 4mex] (active)

C[C@H](N)C(=O)N[C@@H](C)C(=O)N[C@@H](C)C(=O)O
IC50 [1]: 340000 nM [protein: DI-OR TRIPEPTIDE\:H+ SYMPORTER, PDB entry 4d2d] (active)

C[C@@]1(O)CCN2C(=O)CCc3cccc1c32
IC50 [1]: 198000 nM [protein: DUAL SPECIFICITY MITOGEN-ACTIVATED PROTEIN KINASE KINASE 1, PDB entry 3zlw] (active)

Oc1cc(Cl)ccc1Oc1ccc(Cl)cc1Cl
IC50 [1]: 54.7 µM [protein: Enoyl-[acyl-carrier-protein] reductase hERG, PDB entry 4w9n] (active)

Nc1nc2nc(C(=O)NCCNC(=O)O)cnc2c(=O)[nH]1
IC50 [1]: 28000 nM [PDB entry 4mx5] (active)

Nc1nc2nc(C(=O)NCCNC(=O)Nc3ccccc3)cnc2c(=O)[nH]1
IC50 [1]: 209000 nM [PDB entry 4mx1] (active)

NCCCCC[C@@H](C[SeH5])C(=O)O
IC50 [1]: 2 nM [protein: Carboxypeptidase B, PDB entry 3wc5] (active)

CCCC[C@H](NC(=O)[C@H](C)NC(=O)[C@H](CCC(=O)O)NC(=O)[C@H](Cc1ccccc1)NC[C@H](Cc1ccccc1)NC(=O)[C@@H](NC(=O)[C@@H](N)CCCNC(C)N)C(C)C)C(=O)O (stereo partly drawn) (H-[N(2S-NH-3-Ph-propyl)Phe]([Val-X1])EA[Nle]-OH)
IC50 [1]: 142 nM [protein: HIV-1 PROTEASE (Q7K, L10I, D25N, M36V, M46L, I54V, I62V, L63P, A71V, V82T, I84V, L90M mutation), PDB entry 4gye] (active)

Nc1ncnc2c1ncn2[C@@H]1O[C@H](CO[P+](=O)O[C@@H]2[C@H](O)[C@@H](CO[P+](O)(O)O[C@@H]3[C@H](O)[C@@H](CO[P+](O)(O)O)O[C@H]3n3cnc4c(N)ncnc43)O[C@H]2n2cnc3c(N)ncnc32)[C@@H](O)[C@H]1O (some centres not stated)
IC50 [1]: 13 nM [protein: interferon-induced endoribonuclease, ribonuclease L, PDB entry 1wdy] (active)

Oc1c(Br)cccc1-c1[nH]c(Br)c(Br)c1Br
IC50 [1]: 19000 nM [protein: Non-Mevalonate Pathway Enzyme IspD from Arabidopsis thaliana, PDB entry 4nan] (active)

Oc1c(Cl)cc(Cl)cc1-c1[nH]c(Br)c(Br)c1Br
IC50 [1]: 2200 nM [protein: Non-Mevalonate Pathway Enzyme IspD from Arabidopsis thaliana, PDB entry 4nal] (active)

Oc1c(Br)cc(Br)cc1-c1[nH]c(Br)c(Br)c1Br
IC50 [1]: 1400 nM [protein: Non-Mevalonate Pathway Enzyme IspD from Arabidopsis thaliana, PDB entry 4nak] (active)

CC(C)C[C@H](NC(=O)[C@H](CO)NC(=O)[C@H](CO)NC(=O)[C@H](CCC(=O)O)NC(=O)[C@H](Cc1ccc(O)cc1)NC(=O)[C@H](Cc1ccc(O)cc1)NC(=O)[C@H](CCCNC(N)N)NC(=O)[C@@H](N)Cc1c[nH]c2ccccc12)C(=O)N[C@@H](CCC(=O)O)C(=O)N1CCC[C@H]1C(=O)N[C@@H](Cc1ccc(O)cc1)C(=O)N1CCC[C@H]1C(=O)N[C@@H](CC(=O)O)C(=O)O (H-W[Orn(CH(NH2)2)]YYESSLEPYPD-OH)
IC50 [1]: 2 nM [PDB entry 1haa] (active)

CC(C)C[C@H](NC(=O)[C@H](CO)NC(=O)[C@H](CO)NC(=O)[C@H](CCC(=O)O)NC(=O)[C@H](Cc1ccc(O)cc1)NC(=O)[C@H](Cc1ccc(O)cc1)NC(=O)[C@H](CCCNC(N)N)NC(=O)[C@@H](N)Cc1ccccc1)C(=O)N[C@@H](CCC(=O)O)C(=O)N1CCC[C@H]1C(=O)N[C@@H](Cc1c[nH]c2ccccc12)C(=O)N[C@@H](CC(=O)O)C(=O)N[C@@H](CC(=O)O)C(=O)O (HELM PEPTIDE1{F.[NC(N)NCCC[C@H](N[*:1])C(=O)[*:2]].Y.Y.E.S.S.L.E.P.W.D.D}$$$$V2.0)
IC50 [1]: 4.9 nM [PDB entry 1rgj] (active)

CC(C)C[C@H](NC(=O)[C@H](CO)NC(=O)[C@H](CO)NC(=O)[C@H](CCC(=O)O)NC(=O)[C@H](Cc1ccc(O)cc1)NC(=O)[C@H](Cc1ccc(O)cc1)NC(=O)[C@H](CCCNC(N)N)NC(=O)[C@@H](N)Cc1c[nH]cn1)C(=O)N[C@@H](CCC(=O)O)C(=O)N1CCC[C@H]1C(=O)N[C@@H](Cc1c[nH]c2ccccc12)C(=O)N[C@@H](Cc1ccc(O)cc1)C(=O)N1CCC[C@H]1C(=O)N[C@@H](CC(=O)O)C(=O)O (H-H[Orn(CH(NH2)2)]YYESSLEPWYPD-OH)
IC50 [1]: 120 nM [PDB entry 1jbd] (active)

C[C@@H]1Oc2ccc(CN3CC=C(c4ccc(Cl)cc4)CC3)cc2NC1=O
IC50 [1]: 3 nM [protein: Poly [ADP-ribose] polymerase 1, PDB entry 4l6s] (active)

COC(=O)C[C@@H](C)c1n[nH]c2nc(N)[nH]c(=O)c2c1=O
IC50 [1]: 376000 nM [protein: Dihydropteroate synthase, PDB entry 4d8a] (active)

CCC(CC)Oc1cc(C(=O)O)cc(N)c1NC(C)=O
IC50 [1]: 8.31 nM [protein: Neuraminidase, PDB entry 4hzz] (active)

CCc1c(C)nc(-c2ccc(Cl)s2)nc1Nc1ccc(CC(=O)O)cc1
IC50 [1]: 32 nM [protein: Catalytic Domain Of Human Phosphodiesterase 4B, PDB entry 4myq] (active)

Cc1nc2ccccc2c(-c2cc(F)c3c(c2C)CCCO3)c1[C@H](OC(C)(C)C)C(=O)O
IC50 [1]: 67 nM [protein: HIV-1 integrase (F185K mutation), PDB entry 4e1n] (active)

Cc1nc(-c2nc3ccc(Cl)cc3[nH]2)c(C)c(-c2ccccc2)c1[C@H](OC(C)(C)C)C(=O)O
IC50 [1]: 5.03 nM [protein: Integrase HIV-1 IN CCD F185K/A128T, PDB entry 4o5b] (active)

CO[C@H](C(=O)O)c1c(C)nc2ccc(Br)cc2c1-c1ccc(Cl)cc1
IC50 (protein: HIV-1 Integrase catalytic core domain (A128T, F185K mutation), PDB entry 4jlh): 4000 nM (active) | IC50 (protein: HIV-1 Integrase, PDB entry 4dmn): 2300 nM (active)

Cc1ccc(-c2c([C@H](OC(C)(C)C)C(=O)O)c(C)nc3ccccc23)cc1C
IC50 [1]: 55 nM [protein: HIV-1 Integrase (F185K mutation), PDB entry 4e1m] (active)
